# Columns and labels:
# Assay in all cases: relative growth (AUC of 72 h growth curve relative to DMSO control, dAUC) (ratio); higher = more growth (less inhibition), active = hit call of the paper
# Settings in all cases: 20 µM;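 active = growth AUC significantly below the DMSO wells by Dunnett test; inactive = the rest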
# [1] = compound: C=CCOC(Cn1ccnc1)c1ccc(Cl)cc1Cl
# Outline: (§1)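 Isolates from Icelandic stream sediments and Silwood Park soil, along with whole sediment communities, were grown in Luria–Bertani medium to carrying capacity and diluted 1:100 into 96-well plates with each chemical at 20 µM (1% DMSO). A600 was measured hourly for 72 h, and values were averaged over three biological replicates. Relative growth (dAUC) is the spline-integrated growth-curve area over the mean of the DMSO controls.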
# [2] = compound: CC(=O)CC(c1ccccc1)c1c(O)c2ccccc2oc1=O
# Outline: as §1
# [3] = compound: CC1COc2ccccc2N1C(=O)C(Cl)Cl
# Outline: as §1
# [4] = compound: CCCCC(CC)CN1C(=O)[C@@H]2[C@H](C1=O)[C@@H]1C=C[C@H]2C1 (mixture of isomers)
# Outline: as §1
# [5] = compound: CCCCCCCCc1c(CC)nc2ncnn2c1N
# Outline: as §1
# [6] = compound: CCCCOCCOCCOCc1cc2c(cc1CCC)OCO2
# Outline: as §1
# [7] = compound: CCCOC(=O)NCCCN(C)C
# Outline: as §1
# [8] = compound: COC(=O)c1csc(C)c1S(=O)(=O)NC(=O)n1nc(OC)n(C)c1=O
# Outline: as §1
# [9] = compound: Cc1ccc(C(C)NC(=O)[C@@H](NC(=O)OC(C)C)C(C)C)cc1
# Outline: as §1
# [10] = compound: Cc1nn(C)c(Oc2ccccc2)c1/C=N/OCc1ccc(C(=O)OC(C)(C)C)cc1
# Outline: as §1
# [11] = compound: Cn1cc(C(=O)Nc2ccc(F)cc2-c2ccc(Cl)c(Cl)c2)c(C(F)F)n1
# Outline: as §1
# [12] = compound: Cn1cc(C(=O)Nc2ccccc2-c2cc(F)c(F)c(F)c2)c(C(F)F)n1
# Outline: as §1
# [13] = compound: O=C(NCc1ncc(C(F)(F)F)cc1Cl)c1c(Cl)cccc1Cl
# Outline: as §1
# [14] = compound: Oc1c(Cl)cc(Cl)c(Cl)c1Cc1c(O)c(Cl)cc(Cl)c1Cl
# Outline: as §1
# [15] = compound: S=C([S-])NCCNC(=S)[S-].S=C([S-])NCCNC(=S)[S-].[Mn+2].[Zn+2]
# Outline: as §1
# [16] = compound: c1ccc2[nH]c(-c3cscn3)nc2c1
# Outline: as §1
Target,relative growth [1],relative growth [2],relative growth [3],relative growth [4],relative growth [5],relative growth [6],relative growth [7],relative growth [8],relative growth [9],relative growth [10],relative growth [11],relative growth [12],relative growth [13],relative growth [14],relative growth [15],relative growth [16]
Community 7,0.922 (inactive),1.03 (inactive),0.994 (inactive),0.872 (inactive),1.03 (inactive),1.04 (inactive),1.12 (inactive),1.02 (inactive),1.08 (inactive),1 (inactive),1.06 (inactive),1.05 (inactive),1.07 (inactive),0.468 (inactive),1.12 (inactive),1.03 (inactive)
Hymenobacter 1 (Hymenobacter glaciei),0.768 (inactive),1.08 (inactive),0.952 (inactive),0.932 (inactive),1.05 (inactive),0.845 (inactive),1.07 (inactive),1.08 (inactive),0.999 (inactive),1.06 (inactive),0.927 (inactive),0.91 (inactive),1 (inactive),0.00356 (active),0.998 (inactive),0.917 (inactive)
Community 6,0.861 (inactive),0.916 (inactive),0.942 (inactive),0.75 (inactive),1.02 (inactive),0.907 (inactive),1.02 (inactive),1.01 (inactive),0.928 (inactive),0.712 (inactive),0.852 (inactive),1.06 (inactive),0.966 (inactive),0.442 (active),1.16 (inactive),1.01 (inactive)
Carnobacterium 1 (Carnobacterium gallinarum),0.879 (inactive),0.827 (inactive),0.955 (inactive),0.823 (inactive),1.13 (inactive),0.363 (inactive),0.986 (inactive),1.17 (inactive),1.01 (inactive),0.951 (inactive),0.779 (inactive),1 (inactive),1.16 (inactive),0.00936 (active),0.913 (inactive),0.908 (inactive)
Flavobacterium 1 (Flavobacterium glaciei),0.25 (active),1.03 (inactive),1.04 (inactive),1.05 (inactive),0.922 (inactive),0.986 (inactive),1.02 (inactive),0.979 (inactive),0.922 (inactive),0.849 (inactive),0.793 (inactive),1.05 (inactive),0.965 (inactive),0.0158 (active),0.895 (inactive),0.915 (inactive)
Pseudomonas 2 (Pseudomonas vancouverensis),0.914 (inactive),1 (inactive),0.989 (inactive),1.01 (inactive),0.969 (inactive),0.974 (inactive),0.987 (inactive),1.02 (inactive),0.996 (inactive),1.11 (inactive),0.967 (inactive),1.01 (inactive),0.98 (inactive),0.0738 (active),0.947 (inactive),0.959 (inactive)
Pseudomonas 1 (Pseudomonas baetica),1.01 (inactive),1.09 (inactive),1.04 (inactive),1.13 (inactive),0.923 (inactive),1.04 (inactive),0.968 (inactive),1.1 (inactive),1.06 (inactive),1.14 (inactive),1.15 (inactive),0.984 (inactive),1.04 (inactive),0.559 (active),0.921 (inactive),0.944 (inactive)
Aeromonas 2 (Aeromonas sobria),0.874 (inactive),0.948 (inactive),0.962 (inactive),0.971 (inactive),0.986 (inactive),0.986 (inactive),0.999 (inactive),1.01 (inactive),0.993 (inactive),1.03 (inactive),0.936 (inactive),0.987 (inactive),0.974 (inactive),0.00514 (active),0.907 (inactive),0.973 (inactive)
Sphingomonas 2 (Sphingomonas sp.),0.991 (inactive),1.2 (inactive),1.09 (inactive),1.07 (inactive),1.13 (inactive),0.821 (inactive),0.956 (inactive),1.14 (inactive),1.08 (inactive),1.14 (inactive),0.555 (active),1.02 (inactive),1.09 (inactive),0.0196 (active),0.975 (inactive),1.02 (inactive)
Community 10,0.783 (inactive),0.872 (inactive),0.795 (inactive),0.665 (inactive),0.99 (inactive),0.777 (inactive),1.02 (inactive),0.965 (inactive),0.84 (inactive),0.714 (inactive),0.742 (inactive),1.03 (inactive),0.996 (inactive),0.51 (active),1.11 (inactive),1.16 (inactive)
Community 9,0.764 (inactive),0.985 (inactive),1.02 (inactive),0.846 (inactive),1.02 (inactive),0.906 (inactive),1 (inactive),1.1 (inactive),0.905 (inactive),0.906 (inactive),0.839 (inactive),1.05 (inactive),1.03 (inactive),0.306 (active),1.03 (inactive),0.911 (inactive)
Community 4,0.814 (inactive),0.952 (inactive),0.85 (inactive),0.807 (inactive),0.98 (inactive),0.824 (inactive),0.992 (inactive),1.09 (inactive),0.867 (inactive),1.11 (inactive),0.837 (inactive),1.1 (inactive),0.943 (inactive),0.435 (active),1.13 (inactive),0.997 (inactive)
Flavobacterium 2 (Flavobacterium succinicans),0.489 (active),0.983 (inactive),0.926 (inactive),0.916 (inactive),0.961 (inactive),0.976 (inactive),1.03 (inactive),1 (inactive),0.933 (inactive),0.952 (inactive),0.849 (inactive),0.962 (inactive),0.966 (inactive),0.0105 (active),1.13 (inactive),1.03 (inactive)
Bacillus 1 (Bacillus foraminis),0.916 (inactive),1.09 (inactive),0.965 (inactive),1.04 (inactive),1.05 (inactive),1.03 (inactive),1.01 (inactive),1.11 (inactive),0.884 (inactive),1.07 (inactive),0.918 (inactive),1.06 (inactive),1.08 (inactive),0.408 (active),1.05 (inactive),0.853 (inactive)
Pseudomonas 5 (Pseudomonas baetica),0.962 (inactive),1.03 (inactive),1.08 (inactive),0.989 (inactive),1 (inactive),1.01 (inactive),0.994 (inactive),1.04 (inactive),1.02 (inactive),1.05 (inactive),0.995 (inactive),1.05 (inactive),1.05 (inactive),0.501 (active),1.03 (inactive),0.951 (inactive)
Oryzobacter 1 (Oryzobacter terrae),0.0303 (active),1.04 (inactive),1.15 (inactive),1.27,1.07 (inactive),1.18 (inactive),1.02 (inactive),1.13 (inactive),1.09 (inactive),1.17 (inactive),1.12 (inactive),0.91 (inactive),1.06 (inactive),0.00191 (active),0.909 (inactive),1.15 (inactive)

# From the supplement of paper PMC12067926
